Bioassay records as filed in PubChem BioAssay.
Only some compounds are listed: those with a hit (about 1.2% of all), similar ones and a draw of the others.
gsp antagonist = qHTS for Antagonists of gsp, the Etiologic Mutation Responsible for Fibrous Dysplasia/McCune-Albright Syndrome: qHTS; actives 0.4% (n = 340,000); gsp-mutant cells, cAMP HTRF, 30 min; AID 624288, 2012; Potency, µM (titrated, usually from 76.9 µM), for inactives: at the top dose activity change, negative = inhibition, hits mostly inhibitors; calls by dose curve; cell line not stated here;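 note: intracellular cAMP measured with PDE inhibitor Ro 20-1724 present during compound exposure; potency is the fitted concentration of half-maximal effect; % is set by controls: 0 for no effect and ±100 for the full control effect; nearly all actives have a fitted effect of over 65% in size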
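G418-selected cells were plated in DMEM/10% FBS for 16-24 h at 37C, then treated with compounds plus the PDE inhibitor […] (300 uM solution added) for 30 min at 37C. Intracellular cAMP was measured by HTRF after 30 min lysis at room temperature.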
RXFP1 agonist = qHTS Assay for Agonists of the Relaxin Receptor RXFP1 | Relaxin receptor 1 (Homo sapiens), Q9HBX9 | HEK293T-RXFP1 cAMP TR-FRET, 30 min; response scale: percent of porcine relaxin response, buffer zero | Potency, µM (doses to about 57.5 µM), without a hit: top-dose activation, hits mostly activators | actives 0.3% (n = 370,000) | AID 2676, 2010; active = well fitted activation curve with a large enough effect; inconclusive = small, poorly fitted or top-dose-only effect; note: potency is the fitted concentration of half-maximal effect; % is set by controls: 0 for no effect and ±100 for the full control effect; nearly all actives have a fitted effect of over 60% in size
Target sequence (Q9HBX9 whole entry, looked up): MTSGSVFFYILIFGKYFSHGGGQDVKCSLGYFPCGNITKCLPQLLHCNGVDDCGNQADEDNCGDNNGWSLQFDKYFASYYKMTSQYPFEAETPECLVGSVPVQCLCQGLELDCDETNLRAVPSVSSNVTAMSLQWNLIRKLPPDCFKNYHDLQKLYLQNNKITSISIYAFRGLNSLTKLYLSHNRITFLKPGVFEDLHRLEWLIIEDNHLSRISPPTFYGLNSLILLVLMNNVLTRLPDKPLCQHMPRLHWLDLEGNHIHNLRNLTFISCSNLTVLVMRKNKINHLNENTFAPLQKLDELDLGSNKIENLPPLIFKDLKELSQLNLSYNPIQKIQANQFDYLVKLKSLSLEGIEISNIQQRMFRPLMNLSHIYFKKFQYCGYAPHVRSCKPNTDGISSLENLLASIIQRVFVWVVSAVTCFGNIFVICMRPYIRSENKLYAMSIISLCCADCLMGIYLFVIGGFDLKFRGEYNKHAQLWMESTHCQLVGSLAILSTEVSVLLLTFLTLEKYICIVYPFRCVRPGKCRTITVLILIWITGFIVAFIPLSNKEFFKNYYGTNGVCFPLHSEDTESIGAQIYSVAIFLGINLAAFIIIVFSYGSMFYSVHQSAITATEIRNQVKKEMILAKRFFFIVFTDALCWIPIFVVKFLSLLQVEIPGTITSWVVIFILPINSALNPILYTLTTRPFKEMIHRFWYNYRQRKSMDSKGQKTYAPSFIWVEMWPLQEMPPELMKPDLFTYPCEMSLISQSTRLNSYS
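cAMP rise read by TR-FRET after 30 min, 37C compound exposure (up to 58 uM) in RXFP1-transfected HEK293 cells with Ro 20174 present. EC50 from Hill-equation fits, with 29 nM porcine relaxin as 100% and buffer as basal.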
gsp agonist = qHTS for Agonist of gsp, the Etiologic Mutation Responsible for Fibrous Dysplasia/McCune-Albright Syndrome: qHTS; gsp mutant cells, cAMP HTRF, 30 min; Potency, µM (highest dose often 76.9 µM), without a hit: top-dose activation (cAMP increase), actives largely listed as activators; actives 0.13% (n = 340,000); active = well fitted activation curve with a large enough effect; inconclusive = small, poorly fitted or top-dose-only effect, or another doubt; inactive = no such curve, though single readings can be large or run the other way; cell line not stated here;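 note: phosphodiesterase inhibitor Ro 20-1724 added with compounds to block cAMP breakdown; potency is the fitted concentration of half-maximal effect; nearly all actives have a fitted effect of over 60% in size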
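Cells in DMEM/10% FBS with G418 were pretreated with compounds in DMSO plus […] (300 uM stock) for 30 min at 37C. cAMP was measured by HTRF (cAMP-d2 plus anti-cAMP antibody-K) after 30 min at room temperature.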
RXFP1 antag = qHTS Assay for Antagonists of the Relaxin Receptor RXFP1; Relaxin receptor 1 (Homo sapiens), Q9HBX9; HEK293-RXFP1, relaxin-stimulated cAMP HTRF, 30 min; stronger effect = lower value; AID 1259400, 2018; activity change, negative = inhibition, % at 57.5 µM; actives 0.59% (n = 350,000);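 active = activity change of -60% or lower, but not beyond a set lower limit; inconclusive = change between -60% and -40%, or beyond the set limit; inactive = change above -40%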; note: % is set by controls: 0 for no effect and ±100 for the full control effect
pAkt inh = HTS Assay for Inhibitors of Akt Phophorylation: Primary Screen. actives 0.32% (n = 360,000). activity change, % for hits at 50 µM. Neuro2A IGF-stimulated pAkt S473 HTRF, 20 min; stronger effect = lower value; in the data active = activity change below about -80%; inconclusive = mostly about -51% to -80%; note: % is set by controls: 0 for no effect and ±100 for the full control effect
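Neuro2A cells (4,500/well, DMEM with 0.5% FBS) were treated with compound at a single 50 µM final concentration, stimulated with 6 nM IGF for 20 min at 37 °C, and lysed. Phospho-Akt Ser473 was read by HTRF as 665/615 ratio ×10^4.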
* marks the source's active call; other numbers are inactive results; [ ] = another dose, or the depositor's remark.

What do the screens show for `COc1ccc2ccccc2c1CN1CCCC(CO)C1` (centres undefined)?
gsp antagonist: 13.1%; RXFP1 agonist: -1.4%; gsp agonist: 0.8%; RXFP1 antag: -5.0; pAkt inh: -112.3%*

What do the screens show for `CSc1nc(N(C)CCO)c2sc3nc(-c4ccco4)c4c(c3c2n1)CCC4`?
gsp antagonist: -13.6%; RXFP1 agonist: 4.4%; gsp agonist: inconclusive; RXFP1 antag: 1.4; pAkt inh: inactive

Results for N#Cc1ccc(-c2ccc(OCC(=O)NN=Cc3ccncc3)cc2)cc1 ?
gsp antagonist: 35.5µM*; gsp agonist: 7.6%; RXFP1 antag: -27.7; pAkt inh: inactive

What do the screens show for `CCOC(=O)c1c(C)n(-c2ccccc2)c2ccc(OC(=O)c3ccccc3NC(=O)C(C)(C)C)cc12`?
RXFP1 agonist: 0.0%; RXFP1 antag: -64.0*

How did O=C(CCN1C(=O)c2ccccc2S1(=O)=O)Nc1ccc(F)cc1F do in these assays?
gsp antagonist: -20.0%; RXFP1 agonist: 3.2%; gsp agonist: -2.2%; RXFP1 antag: -4.4; pAkt inh: inactive

What do the screens show for `CCOc1ccc(Nc2c(S(=O)(=O)c3ccc(Cl)cc3)cnc3ccc(OCC)cc23)cc1`?
RXFP1 agonist: -0.5%; RXFP1 antag: -18.1

How did CC(=O)c1ccc(N2CCN(C(=O)c3cc4c(C)nc5ccccc5c4o3)CC2)cc1 do in these assays?
gsp antagonist: -23.3%; RXFP1 agonist: inconclusive; gsp agonist: 11.0%; RXFP1 antag: 21.3; pAkt inh: inactive

How did COC(=O)C1=C(C)NC(C)=C(C(=O)OC)C1C1CC=CCC1 (centres undefined) do in these assays?
gsp antagonist: -2.9%; RXFP1 agonist: -0.2%; gsp agonist: 0.0%; RXFP1 antag: 1.7; pAkt inh: -129.8%*

What do the screens show for `CCN(CCNC(=O)C1CCN(Cc2nc(-c3ccc(Cl)cc3)oc2C)CC1)c1ccccc1`?
gsp antagonist: 0.8%; RXFP1 agonist: 1.1%; gsp agonist: 0.8%; RXFP1 antag: -62.5*; pAkt inh: inactive

What do the screens show for `CCN(CC)S(=O)(=O)c1ccc(-c2nnc(SCC(=O)Nc3nnc(C)s3)n2CC)cc1`?
gsp antagonist: -29.7%; RXFP1 agonist: 0.2%; gsp agonist: -15.1%; RXFP1 antag: -0.9; pAkt inh: -111.5%*

Results for Cc1cccc(-n2nnnc2S(C)(=O)=O)c1 ?
RXFP1 agonist: 0.4%; RXFP1 antag: -83.9*

How did CC1CC(=O)c2cnc(Nc3cccc(C(F)(F)F)c3)nc2C1 (centres undefined) do in these assays?
gsp antagonist: 0.6%[15.4 µM]; RXFP1 agonist: 1.9%; gsp agonist: inconclusive; RXFP1 antag: -7.4; pAkt inh: -103.8%*

Results for Cc1ccc2c(c1C)-c1c(ccc(C)c1C)C(=O)C2=O ?
gsp antagonist: 18.4%; gsp agonist: 9.0%; RXFP1 antag: -68.7*; pAkt inh: inactive

Results for CCCCS(=O)(=O)NC1=NCN(CCOC(=O)c2ccccc2)CN1 ?
gsp antagonist: 4.7%; gsp agonist: -1.1%; RXFP1 antag: -14.5; pAkt inh: -102.6%*

What do the screens show for `O=C(Nc1nccs1)c1cc(S(=O)(=O)N2CCOCC2)ccc1Cl`?
gsp antagonist: 4.1%; RXFP1 agonist: 0.2%; gsp agonist: 10.3%; RXFP1 antag: 3.3; pAkt inh: inactive

How did COc1ccc2c(c1)c1c(c(=O)n(Cc3ccccc3)c(=O)n1Cc1cccc(Cl)c1)n2C do in these assays?
RXFP1 agonist: 3.5%

What do the screens show for `CCOc1ccc(NC(=O)Cn2nc(Cc3cccnc3)c3ccccc3c2=O)cc1`?
RXFP1 agonist: 24.0%; RXFP1 antag: 6.9

Results for COc1ccc(Cl)cc1NC(=O)c1c(NCc2cccnc2)sc2c1CCC(C)C2 (centres undefined) ?
RXFP1 agonist: 3.4%; RXFP1 antag: -18.4

What do the screens show for `CN(C(=O)c1cc(S(=O)(=O)N2CCc3ccccc32)cn1C)C1CCCCC1`?
gsp antagonist: -11.4%; RXFP1 agonist: -0.1%; gsp agonist: -19.0%; RXFP1 antag: -103.4*; pAkt inh: inactive

What do the screens show for `CCOc1ccc(CCNS(=O)(=O)c2cnc[nH]2)cc1OCC`?
gsp antagonist: 18.9%; RXFP1 agonist: 3.8%; gsp agonist: 11.6%; RXFP1 antag: 6.5; pAkt inh: -132.3%*

What do the screens show for `COc1ccc(NS(=O)(=O)c2cccc(NC(=O)c3ccc(Cl)nc3)c2)cc1`?
gsp antagonist: inconclusive; RXFP1 agonist: 4.3%; gsp agonist: 5.3%[15.4 µM]; RXFP1 antag: -71.2*; pAkt inh: inactive

How did Cc1cccn2c(=O)c3cc(C(=O)NCC4CCCO4)c(=N)n(Cc4cccnc4)c3nc12 (centres undefined) do in these assays?
gsp antagonist: -2.1%; RXFP1 agonist: inconclusive; gsp agonist: 36.2%[15.4 µM]; RXFP1 antag: 3.0; pAkt inh: inactive

Results for O=C(N/N=C/c1cn(Cc2ccccc2)c2ccccc12)c1cc(O)cc(O)c1 ?
gsp antagonist: 18.9%; RXFP1 agonist: 4.8%; gsp agonist: -7.1%; RXFP1 antag: 17.3; pAkt inh: inactive

What do the screens show for `CCN(CC)C(=O)COc1ccc(-c2nnc(N3CCCCC3)c3ccccc23)cc1`?
gsp antagonist: -24.7%; RXFP1 agonist: -1.5%; gsp agonist: 18.9%; RXFP1 antag: -8.0; pAkt inh: inactive

What do the screens show for `Cc1cc(C)n(-c2cc(C(C)(C)C)nc3c(-c4ccccc4)cnn23)n1`?
gsp antagonist: -27.3%; RXFP1 agonist: -1.0%; gsp agonist: 7.5%[15.4 µM]; RXFP1 antag: -80.0*; pAkt inh: inactive

Results for CCc1ccccc1NC(=O)N1CCN(c2cc(-c3noc(C)n3)ccc2C)CC1 ?
RXFP1 agonist: -0.4%

What do the screens show for `COc1ccc(-c2nnc(NC(=O)c3ccc(S(=O)(=O)N4COCC4(C)C)cc3)o2)cc1`?
gsp antagonist: -34.7%; RXFP1 agonist: 0.9%; gsp agonist: 9.8%; RXFP1 antag: -0.5; pAkt inh: inactive

What do the screens show for `Cc1cc(O)c(C)c(C)c1O`?
RXFP1 antag: 26.1

What do the screens show for `COc1cc(C(=O)Nc2sc(C(=O)N3CCOCC3)c(C)c2C#N)cc(OC)c1OC`?
gsp antagonist: 18.2%; RXFP1 agonist: 4.5%; gsp agonist: -0.3%; RXFP1 antag: 3.7; pAkt inh: -106.6%*

Results for CN1CCN(CC(=O)c2cc(C(C)(C)C)c(O)c(C(C)(C)C)c2)CC1 ?
gsp antagonist: 9.3%; RXFP1 agonist: -0.1%; gsp agonist: 0.6%[15.4 µM]; RXFP1 antag: -85.5*; pAkt inh: inactive

What do the screens show for `CCC(NC(=O)Nc1cc(Cl)ccc1OC)c1c(-n2cccc2)sc2c1CCN(C)C2` (centres undefined)?
RXFP1 agonist: 0.1%; RXFP1 antag: -15.2

Results for O=C(c1ccc2c(c1)N(Cc1ccccc1)C(=O)c1ccccc1S2)N1CCCC1 ?
gsp antagonist: inconclusive; RXFP1 agonist: -1.8%; gsp agonist: 4.6%; RXFP1 antag: -2.6; pAkt inh: inactive
